The values that follow come from PubChem BioAssay AID434970 (Sanford-Burnham Center for Chemical Genomics, 2010).

Screen size: about 11,000 compounds; about 310 (2.8%) were called active. No stated cut-off is given here; in the data, active means activity change below about -85%; inactive means the rest. The full list was thinned out, with actives kept by preference. Starred links: 1 amine or outer side, 2 acyl side, 3 side chain; linkers in the order of their positions; H or OH if unused. Positions of bridges follow the written chain, without caps; N, C: chain ends. Non-standard residues stand in square brackets, D forms with d. Residues, ends and D or L forms follow the SMILES beside them. ξ: configuration not given here. hSer(Ph(2-I,4-NO2,6-CO)) = O=C([C@H](CCOc1c(I)cc([N+](=O)[O-])cc1C(=O)[*:3])N[*:1])[*:2]; ξD = NC(CC(=O)O)C(=O)O

The test system of this assay is intestinal alkaline phosphatase [Mus musculus]. The assay can be described thus: activators of mouse IAP, confirmation, biochemical, luminescence, single concentration (AID 434970). The following applies: purified mouse IAP, CDP-Star luminescence, 30 min, at 10 µM; activation factor: measured here: IAP activation factor, stronger effect = higher value; activity change, negative = activation: stronger effect = lower value.
With `COCC(=O)NC1CC2CCCC(C1)N2Cc1ccccc1` (configuration not stated), the activation factor came to 1.08 and the activity change, negative = activation was -8.2% (inactive).
For `Cc1ccc(C(=O)NC(Cc2cccc(C(F)(F)F)c2)C(=O)O)cc1` (configuration not stated), the activation factor is 1.14 and the activity change, negative = activation was -13.9% (inactive).
For `Cc1c(C(=O)Nc2ccc(Cl)cc2)c2ccccn2c1C(=O)c1ccccc1` the same measures were 1.02 and -1.8% (inactive).
Regarding `COc1ccc(NC(=O)Nc2ccc3c(c2)C(=O)N([C@H](C)CO)C[C@H](C)[C@@H](CN(C)C(=O)Nc2ccc4c(c2)OCO4)O3)cc1`, the activation factor amounted to 1.63 and the activity change, negative = activation was -62.9% (inactive).
On the same counts, the results for `COc1cccc(C(=O)NC2CCN(C(=O)N3CCCCC3)CC2)c1` are 1.09 and -9.3% (inactive).
For `CCOC(=O)c1ccc(NC(=O)NC2CC3CCC(C2)N3Cc2nnnn2Cc2ccco2)cc1` (configuration not stated) the same measures were 1.95 and -94.8% (inactive).
On the same counts, the results for `Cc1ccc(N2C(=O)c3ccc(C(=O)Nc4cccnc4)cc3C2=O)c(C)c1` are 0.946 and 5.45% (inactive).
Regarding `N#Cc1c2c(c(NCc3cccnc3)n3c1nc1ccccc13)CCC2`, the activation factor was determined as 0.779 and the activity change, negative = activation was 22.1% (inactive).
On the same counts, the results for `CCC(C)OC(=O)c1cc(C)nc2c(Br)cc(Br)cc12` (configuration not stated) are 1.02 and -2% (inactive).
As to `CC(=O)Nc1ccc(C(=O)OCC(=O)NC(=O)NC2CCCCC2)cc1`, the activation factor came to 0.997 and the activity change, negative = activation is 0.3% (inactive).
`CCN1C(=O)[C@H]2[C@H]3CN=C(SC)N3[C@@](CC)(C(=O)OC)[C@H]2C1=O`: the activation factor worked out at 0.957 and the activity change, negative = activation is 4.3% (inactive).
For `COC(=O)[C@H](Cc1ccc(O)cc1)NC(=O)Cn1cnc2c(NCc3ccccc3)ncnc21` the same measures were 1.08 and -8.5% (inactive).
Regarding `CCOc1cccc(CN2CCC(n3nccc3NC(=O)CCCc3ccccc3)CC2)c1`, the activation factor is 2.3 and the activity change, negative = activation is -130% (active).
For the compound `Cc1ccc(C2CC(=O)Oc3cc(C)cc(C)c32)cc1` (configuration not stated), the activation factor came to 1.06 and the activity change, negative = activation is -5.5% (inactive).
Turning to `COc1cccc(C(CC(=O)Nc2cccc3ccccc23)NC(=O)c2ccccc2)c1` (configuration not stated), the activation factor was 2.19 and the activity change, negative = activation is -119% (active).
With `C[C@@H]1NC(=O)c2cc([N+](=O)[O-])cc(I)c2OCC[C@@H](C(=O)NC(CC(=O)O)C(N)=O)NC(=O)[C@H](CC(N)=O)NC1=O` (some centres not stated) (AN[hSer(Ph(2-I,4-NO2,6-CO))][ξD]-NH2; lactam N-3), the activation factor was 1.15 and the activity change, negative = activation is -14.8% (inactive).
On the same counts, the results for `Cc1ccc(SCCCn2cnc3ccccc3c2=O)cc1` are 0.958 and 4.25% (inactive).
For `O=C(Nc1ccc(Br)cc1)Nc1ccccc1Cl` the same measures were 1.39 and -39.4% (inactive).
On the same counts, the results for `Cc1ccc(S(=O)(=O)N2C[C@@H]3[C@H]4CC[C@H](C4)[C@@H]3[C@@H](C)[C@@H]2c2ccn([Si](C(C)C)(C(C)C)C(C)C)c2)cc1` are 0.986 and 1.35% (inactive).
With `CCc1cccc(CC)c1NC(=O)CN1C2CCCC1CC(NC(=O)Nc1cccc(OC)c1)C2` (configuration not stated), the activation factor is 2.36 and the activity change, negative = activation was -136% (active).
For `Cc1nn(Cc2c(Cl)cccc2Cl)c(C)c1NC(=O)c1cn(-c2ccccc2)nc1-c1ccccc1`, the activation factor was 1.74 and the activity change, negative = activation is -73.8% (active).
On the same counts, the results for `Cc1cc(C)n(CCCN2CCC(C(=O)Nc3cccc(-c4cccc(F)c4)c3)CC2)n1` are 3.01 and -202% (active).
On the same counts, the results for `COc1cccc(NC(=O)NC(C)C2CC3CCC2C3)c1` (configuration not stated) are 1.97 and -96.6% (active).
On the same counts, the results for `Cc1cccc(N/C(N)=N/c2nc(C)cc(C)n2)c1` are 1.05 and -4.7% (inactive).
On to `COc1ccc(C2C(C(=O)N3CCN(c4ccccc4F)CC3)c3ccccc3C(=O)N2C)cc1` (configuration not stated), for which the activation factor was 1.09 and the activity change, negative = activation was -9.15% (inactive).
With `CN1CCN(CCc2nc3cc(NC(=O)COc4ccccc4)ccc3n2C)CC1`, the activation factor was found to be 0.96 and the activity change, negative = activation is 4.05% (inactive).
For the compound `CC(=O)Nc1ccc(Nc2nc(C)nc3c2oc2ccccc23)cc1`, the activation factor stood at 1.01 and the activity change, negative = activation is -1.3% (inactive).
For `CCOC(=O)c1sc(N=NC2=C(O)CC(C)(C)CC2=O)c(C(=O)OCC)c1C` the same measures were 3.1 and -210% (active).
`NC(=O)CSCc1cccc(Br)c1`: the activation factor amounted to 1.01 and the activity change, negative = activation was -0.9% (inactive).
On the same counts, the results for `c1coc(C2Nc3cccc4cccc(c34)N2)c1` are 0.307 and 69.3% (inactive).
On the same counts, the results for `O=C(Nc1cccc(Cl)c1)NC1(C(=O)NCc2cccs2)CCCCC1` are 1.62 and -61.7% (inactive).
On the same counts, the results for `FC(F)Sc1ccc(NC(=S)NCC2CCCCC2)cc1` are 1.45 and -44.6% (inactive).
As for `O=C(CCCc1ccccc1)Nc1ccnn1C1CCN(Cc2ccc(Cl)cc2)CC1`, the activation factor was found to be 2.18 and the activity change, negative = activation was -118% (active).
For `Cc1onc(-c2ccccc2)c1C(=O)NCc1ccccn1` the same measures were 0.956 and 4.35% (inactive).
For the compound `COc1ccc(Cl)cc1C(=O)Nc1ccc2c(c1)OCO2`, the activation factor was determined as 1.1 and the activity change, negative = activation is -10.2% (inactive).
`CC(C)S(=O)(=O)c1csc(NC(=O)Nc2ccc(Cl)cc2)c1Cl`: the activation factor turned out to be 2.16 and the activity change, negative = activation is -116% (active).
On the same counts, the results for `COC(=O)c1c(NC(=O)Nc2ccc(Cl)cc2)sc(C)c1C` are 0.99 and 1% (inactive).
Take `COc1ccc(CN(C(=O)c2ccco2)C2CC(C)N(C)CC2C)cc1` (configuration not stated): the activation factor turned out to be 0.982 and the activity change, negative = activation was 1.75% (inactive).
For `CN1CC2([N+](=O)[O-])CC=C(Oc3ccccc3)C([N+](=O)[O-])(C1)C2` (configuration not stated), the activation factor came to 0.919 and the activity change, negative = activation was 8.05% (inactive).
For `CCCCN1CCS(=O)(=O)N(Cc2ccccc2Br)CC(C(=O)OC)C1` (configuration not stated) the same measures were 0.992 and 0.8% (inactive).
On the same counts, the results for `COc1ccc(C(=O)Nc2cccc(C(C)=O)c2)c(OC)c1OC` are 0.951 and 4.95% (inactive).
With `O=C(Nc1ccc(-n2ccc(C(F)(F)F)n2)cc1)Nc1cccc(Cl)c1`, the activation factor worked out at 1.92 and the activity change, negative = activation was -91.7% (active).
On the same counts, the results for `Cc1cnc(NC(=O)c2ccco2)s1` are 0.954 and 4.55% (inactive).
On to `CCN(CC)CCNC(=O)C1c2ccccc2C(=O)N(CCOC)C1c1ccc(F)cc1` (configuration not stated), for which the activation factor was 0.972 and the activity change, negative = activation was 2.85% (inactive).
`OC[C@@H]1[C@@H](c2ccc(Cl)cc2)C(c2ccccc2)=NN1c1ccccc1`: the activation factor amounted to 1.77 and the activity change, negative = activation is -76.8% (inactive).
For `Cc1ccc(CNC(=O)COC(=O)c2c(C)noc2C)cc1` the same measures were 0.891 and 10.9% (inactive).
For `C[C@H](CO)N1C[C@H](C)[C@@H](CN(C)S(=O)(=O)c2ccc(F)cc2)Oc2ccc(NC(=O)Nc3ccccc3)cc2C1=O`, the activation factor is 1.91 and the activity change, negative = activation was -91.2% (inactive).
On the same counts, the results for `O=C(CCCNS(=O)(=O)c1cccs1)N1CCN(c2ccc(F)cc2)CC1` are 0.934 and 6.55% (inactive).
On to `O=C(Nc1ccc(Cl)cc1)Nc1cc(S(=O)(=O)N2CCOCC2)ccc1N1CCCC1`, for which the activation factor was determined as 2.15 and the activity change, negative = activation is -116% (active).
On the same counts, the results for `C[C@H](CO)N1C[C@H](C)[C@@H](CN(C)C(=O)NC2CCCCC2)Oc2ccc(NC(=O)Nc3ccccc3)cc2C1=O` are 2 and -99.6% (active).
On the same counts, the results for `O=C(Nc1ccc2c(c1)nc1n2CCOC1)c1ccco1` are 1.29 and -29.5% (inactive).
On the same counts, the results for `CC[C@]12c3[nH]c4cc(CCC(=O)N(C)C)ccc4c3CCN1C(=O)[C@@H](CC(=O)NCCN1CCOCC1)C[C@@H]2C(=O)N1CCN(C(=O)C2CC2)CC1` are 1.07 and -6.6% (inactive).
As for `C#CCOCCOCCOCCNc1nc(N2CCN(C(=O)CCCCCCCCCCNC(=O)[C@H]([C@@H](C)CC)n3cc(CCCCN=C(N)N)nn3)CC2)nc(N2CCN(C(=O)CCCCCCCCCCNC(=O)[C@H](CO)n3cc(CCCCCN)nn3)CC2)n1`, the activation factor was 6.62 and the activity change, negative = activation was -562% (active).
Take `CCCCCCCCCCCC(=O)NC(C(=O)OCC)C(O)c1cccc([N+](=O)[O-])c1` (configuration not stated): the activation factor turned out to be 1.03 and the activity change, negative = activation was -2.65% (inactive).
With `O=C(CN1CCN(Cc2ccccc2Cl)C1=O)NCc1ccco1`, the activation factor worked out at 0.935 and the activity change, negative = activation is 6.45% (inactive).
Regarding `Cc1nn(C)c(C)c1NC(=O)Nc1ccc(Cl)c(Cl)c1`, the activation factor amounted to 1.62 and the activity change, negative = activation was -62.2% (inactive).
Take `Cc1oc(-c2ccc(Cl)cc2)nc1CN1CCC(C(=O)NCc2cccs2)CC1`: the activation factor is 1.19 and the activity change, negative = activation was -19.5% (inactive).
As to `CCOC(=O)c1cnn(-c2ccc(Cl)cc2)c1C1CCN(C(=O)OC(C)(C)C)CC1`, the activation factor was found to be 1.12 and the activity change, negative = activation is -12.1% (inactive).
For `O=C(O)Cn1c(SCc2cccc3ccccc23)nc2ccccc21` the same measures were 1.09 and -9.2% (inactive).
On the same counts, the results for `Cc1ccc(Cl)cc1NC(=S)NCCCSC1CCCCC1` are 1.29 and -28.8% (inactive).
For `O=C(NCCCN1CCCCC1)c1ccc2c(=O)n(CCc3ccccc3)c(=O)[nH]c2c1`, the activation factor came out at 0.91 and the activity change, negative = activation is 9% (inactive).
On the same counts, the results for `CC1OC23CCCCC2C(C#N)(C(=N)O3)C1(C#N)C#N` (configuration not stated) are 0.959 and 4.1% (inactive).
For `Cn1nc(OC(=O)Nc2cccc(Cl)c2)cc1C(F)(F)F` the same measures were 2.51 and -151% (active).
For `CCOC(=O)c1ccc(NC(=O)Nc2ccc3c(c2)OCCO3)cc1` the same measures were 2.06 and -106% (active).
For `O=C(CSc1nnc(Cn2nnc3ccccc32)o1)Nc1ccc(Cl)cc1`, the activation factor was found to be 0.985 and the activity change, negative = activation was 1.5% (inactive).
Take `Cc1cc(C)nc(SCC(=O)c2ccc([N+](=O)[O-])cc2)n1`: the activation factor is 0.867 and the activity change, negative = activation was 13.3% (inactive).
On the same counts, the results for `CC(=O)c1cccc(NC(=O)CCNS(=O)(=O)c2cccc(C(C)=O)c2)c1` are 0.929 and 7.05% (inactive).
With `O=C(NCc1ccccc1)NC1CC2CCC(C1)N2Cc1ccco1` (configuration not stated), the activation factor is 1.08 and the activity change, negative = activation is -7.85% (inactive).
For `COc1ccc(NC(=O)NC[C@@H]2CC[C@@H](Cc3ccc(-c4ccccc4)cc3)O2)cc1` the same measures were 2.82 and -182% (active).
For `CN1CCN(NC(=O)Nc2cc(Cl)cc(Cl)c2)CC1` the same measures were 2.2 and -120% (active).
As for `O=C1[C@@H](Oc2ccccc2)[C@@H](c2ccccc2)N1c1ccccc1`, the activation factor is 0.938 and the activity change, negative = activation was 6.25% (inactive).
